Assay results as given in ChEMBL document CHEMBL1157539, “Thousands of chemical starting points for antimalarial lead identification” (Nature, 2010).

system: Plasmodium falciparum; assay: GSK_TCMDC: Inhibition of Plasmodium falciparum Dd2 in whole red blood cells, using parasite LDH activity as an index of growth. Test compounds present at 2uM; assay type: functional

First: Cc1cc(O)nc(NC#N)n1
Second: Cc1ccc(Nc2nc(C)cc(Nc3cccc(C#N)c3)n2)cc1
The Inhibition of the first is lower: 3% for the first, 96% for the second.

Compared with CC(C)Cn1c(Sc2ccc(C#N)c([N+](=O)[O-])c2)nnc1-c1ccccc1, C=CCn1c(Sc2ccc(C#N)c([N+](=O)[O-])c2)nnc1-c1ccc(Cl)cc1 is higher in Inhibition: 12% for the first, 85% for the second.

Compared with COc1cccc(NC(=O)c2ccc(NCCCN3CC(C)CC(C)C3)c([N+](=O)[O-])c2)c1 (stereo not drawn), Cc1ccccc1C1CCN(C2CCC(NC(=O)c3cc(-c4ccccc4)oc3C)CC2)CC1 (stereo not drawn) is lower in Inhibition: 68% for the first, 32% for the second.

Going from Cn1nccc1C(=O)NCCNCc1cccc(-c2ccc(-c3nc4cc(C(F)(F)F)ccc4[nH]3)s2)c1.O=C(O)C(F)(F)F to O=C(Nc1ccc(-c2nc3ccccc3[nH]2)cc1)C1CCN(Cc2cccc(F)c2F)CC1, the Inhibition falls from 99% to 51%.

system: HepG2; assay: GSK_TCMDC: Percent inhibition of human HepG2 cell line. Test compounds present at 10uM.; assay type: functional

Compared with O=C(NCc1ccco1)c1ccc(S(=O)(=O)c2ccc(Cl)cc2)cc1, Cc1cc(C(F)(F)F)nn1-c1ccc(NC(=O)c2ccco2)cc1 is higher in Inhibition: 6% for the first, 14% for the second.

First: CCCc1cc(Cc2cnc(N)nc2N)cc(CCC)c1OCCCCC(=O)OCC
Second: CCCNCc1ccc(-c2ccc(CN(CCOC)C(=O)CCC(=O)c3ccc(OC)c(F)c3)cc2)nc1.O=C(O)C(F)(F)F
The Inhibition of the first is lower: 1% for the first, 13% for the second.

Compared with Cc1c(Cc2ccccc2)c(=O)oc2c(C)c3c(cc12)CN(CC(C)c1ccccc1)CO3 (stereo not drawn), Cc1ccccc1C1CCN(C2CCC(NC(=O)c3cc(-c4ccccc4)oc3C)CC2)CC1 (stereo not drawn) is higher in Inhibition: 1% for the first, 46% for the second.

Compared with COc1ccc(NC(=O)NC2CCN(CCCOc3cc(C)nc4ccccc34)CC2)cc1OC, COc1cc2nc(N3CCC(CNC(=O)c4cc5ccccc5s4)CC3)nc(N)c2cc1OC is higher in Inhibition: 3% for the first, 8% for the second.

Going from COc1ccc(-c2ccc(NC(=O)c3cccc(C#N)c3)cc2)cc1CN1CCCN(C)CC1.O=C(O)C(F)(F)F to CN(CCO)Cc1cccc(-c2ccc(NC(=O)c3cccc(C#N)c3)cc2)c1.O=C(O)C(F)(F)F, the Inhibition falls from 26% to 23%.

First: CC(C)CCNCc1ccc(OCc2ccccc2COc2ccc(CNCCC(C)C)cc2I)c(I)c1.Cl
Second: CCc1c(CCNCCc2cccc(CCNCCc3ccc(OC)c(OC)c3CC)c2)ccc(OC)c1OC.Cl
The Inhibition of the first is lower: 99% for the first, 100% for the second.

First: O=C(NC1CCN(Cc2ccccc2)CC1)c1ccc(-c2nc3cc(Cl)c(Cl)cc3[nH]2)c(F)c1
Second: O=C(Nc1ccc(-c2nc3ccccc3[nH]2)cc1)C1CCN(Cc2cccc(F)c2F)CC1
The Inhibition of the first is lower: 4% for the first, 23% for the second.

First: O=C(O)C(F)(F)F.Oc1ccc(CN2CCC(NCc3cccc4ccccc34)CC2)cc1
Second: O=C(O)C(F)(F)F.c1ccc(CCNCc2ccc(-c3ccc(CNC4CCN(Cc5ccccc5)CC4)cc3)nc2)cc1
The Inhibition of the first is lower: 8% for the first, 34% for the second.

Compared with O=C(/C=C/c1ccc(Cl)c(Cl)c1)NCCCCCCN1CCN(C(=O)Nc2cc(Cl)nc(Cl)c2)CC1, O=C(/C=C/c1ccc(Cl)c(Cl)c1)NCCCCCCN1CCCN(C(=O)Nc2ccc(C(F)(F)F)cc2)CC1 is higher in Inhibition: 15% for the first, 47% for the second.

Compared with O=C(Nc1ccc(OC2CCN(Cc3ccccc3)CC2)c(Cl)c1)c1ccsc1.O=C(O)C(F)(F)F, Cc1ccc(NC(=O)c2ccc(CN3CCCN(CCC(C)C)CC3)cc2)cc1F.O=C(O)C(F)(F)F is higher in Inhibition: 3% for the first, 40% for the second.

Cc1cc(C(=O)Nc2ccc3c(c2)CCN3C2CCN(Cc3cccc(F)c3F)C2)no1 (stereo not drawn) and Cc1cc(N2CCOCC2)nc2ccc(NC(=O)c3cccc([N+](=O)[O-])c3)cc12 are the same in Inhibition: 0% for the first, 0% for the second.

Going from O=C(Nc1ccc(F)c(Cl)c1)NC1CCN(c2ccnc3cc(Cl)ccc23)C1.O=C(O)C(F)(F)F (stereo not drawn) to O=C(/C=C/c1ccc(Cl)c(Cl)c1)NCCCCCN1CCC(NC(=O)Nc2ccc(F)c(Cl)c2)CC1, the Inhibition rises from 37% to 98%.

First: FC(F)(F)c1ccc2[nH]c(-c3cccc(-c4cccc(CNCCc5ccncc5)c4)c3)nc2c1.O=C(O)C(F)(F)F
Second: Cn1nccc1C(=O)NCCNCc1cccc(-c2ccc(-c3nc4cc(C(F)(F)F)ccc4[nH]3)s2)c1.O=C(O)C(F)(F)F
The Inhibition of the first is lower: 31% for the first, 36% for the second.

Going from Nc1cccc(CNCc2ccc(-c3ccc(-c4nc5cc(F)ccc5[nH]4)s3)cc2)c1.O=C(O)C(F)(F)F to CCn1c(-c2nonc2N)nc2c(-c3cccc(NC(=O)Nc4cccc(C#N)c4)c3)ncc(OCCCN)c21.O=C(O)C(F)(F)F, the Inhibition rises from 12% to 37%.

First: COc1ccc(-c2cncc(-c3ccc(OC)c(OC)c3)n2)cc1OC.Cl
Second: Cl.NCc1ccc(-c2ccc3c(N)nccc3c2)cc1
The Inhibition of the first is lower: 6% for the first, 28% for the second.

Compared with COc1ccc2nccc([C@@H](O)CN3CCC(NCC(O)Cc4ccccc4)CC3)c2c1.O=C(O)C(=O)O (stereo partly drawn), COc1ccc2nccc([C@@H](O)CN3CCC(NC(=O)Cc4cccc5c(Br)cccc45)CC3)c2c1 is higher in Inhibition: 5% for the first, 15% for the second.

Compared with CC(C)[C@H](NC(=O)c1ccc(O)c(-c2ccc(Cl)c(Cl)c2)c1)C(=O)NC1CCCCCC1, O=C(N[C@H]1CCN(Cc2ccc(OCCCN3CCCCC3)cc2)C1)c1ccc2ccccc2c1 is higher in Inhibition: 0% for the first, 8% for the second.

First: CN1CCN(CCCN(Cc2cccc(-c3ccc(CNC4CCCC4)cc3)c2)C(=O)CCC2CCCC2)CC1.O=C(O)C(F)(F)F
Second: COc1cccc(NC(=O)c2ccc(NCCCN3CC(C)CC(C)C3)c([N+](=O)[O-])c2)c1 (stereo not drawn)
The Inhibition of the first is higher: 16% for the first, 14% for the second.

Going from Cc1cc(O)nc(NC#N)n1 to Cc1ccc(Nc2nc(C)cc(Nc3cccc(C#N)c3)n2)cc1, the Inhibition rises from 8% to 14%.

Compared with CC(C)Cn1c(Sc2ccc(C#N)c([N+](=O)[O-])c2)nnc1-c1ccccc1, C=CCn1c(Sc2ccc(C#N)c([N+](=O)[O-])c2)nnc1-c1ccc(Cl)cc1 is lower in Inhibition: 17% for the first, 13% for the second.
